The text below walks through data of PubChem BioAssay (NCATS).

Test [1] is described as follows: qHTS profiling for inhibitors of Plasmodium falciparum proliferation (AID 504749).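 For activity, negative = inhibition: 0% = DMSO vehicle and full inhibition = artemisinin control.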 For all read-outs here: nearly all actives have a fitted effect of over 60% in size. As to conditions: P. falciparum in erythrocytes, SYBR Green DNA, 72 h; for activity, negative = inhibition: at 28.7 µM (top of the series). The method, boiled down: (§1)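 Quantitative HTS: compounds pinned into medium, infected erythrocytes added (0.3% parasitemia, 2.5% hematocrit), 72 h culture at 37 C under 5% CO2. Saponin/Triton lysis with SYBR Green I, overnight RT, then fluorescence read.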

The subject of test [2] is 3D7. The description is as above. Particulars: P. falciparum in erythrocytes, SYBR Green DNA, 72 h; series mostly up to 28.7 µM. A digest of the protocol:
as §1

Test [3] concerns 7G8. The description is as above. Particulars: P. falciparum in erythrocytes, SYBR Green DNA, 72 h; series mostly up to 28.7 µM. The method, boiled down:
as §1

Test [4] relates to AA1029. The test is described as above. Particulars: P. falciparum in erythrocytes, SYBR Green DNA, 72 h; series mostly up to 28.7 µM. The method, boiled down:
as §1

The test system of test [5] is AS120. The test is described as above. Particulars: P. falciparum in erythrocytes, SYBR Green DNA, 72 h; series mostly up to 28.7 µM. The method, boiled down: as §1
The subject of test [6] is ATS189. The test is described as above. Particulars: P. falciparum in erythrocytes, SYBR Green DNA, 72 h; series mostly up to 28.7 µM. A digest of the protocol: as §1
In test [7] the test system is ATS95. The test is described as above. As to conditions: P. falciparum in erythrocytes, SYBR Green DNA, 72 h; series mostly up to 28.7 µM. A digest of the protocol:
as §1

The subject of test [8] is C2A. Described as above. Particulars: P. falciparum in erythrocytes, SYBR Green DNA, 72 h; series mostly up to 28.7 µM. A digest of the protocol: as §1
The test system of test [9] is CP185. The test is described as above. Particulars: P. falciparum in erythrocytes, SYBR Green DNA, 72 h; series mostly up to 28.7 µM. A digest of the protocol: as §1
Test [10] deals with CP191. The description is as above. As to conditions: P. falciparum in erythrocytes, SYBR Green DNA, 72 h; series mostly up to 28.7 µM. A digest of the protocol: as §1
The test system of test [11] is CP192. The description is as above. Particulars: P. falciparum in erythrocytes, SYBR Green DNA, 72 h; series mostly up to 28.7 µM. A digest of the protocol:
as §1

Records with an inconclusive call do not appear. A number with no mark means an inactive call. Calls of active or inactive are those of the source. Calls come from the whole dose curve; as a rule, active = well fitted inhibition curve with a large enough effect; inconclusive = small, poorly fitted or top-dose-only effect; inactive = flat fitted curve, though single readings scatter.
Potency is the fitted concentration of half-maximal effect.

`NCCN`: the results for the activity, negative = inhibition in [1] (parasite line A) and in test [1] (parasite line B) were 5.04% and 2.26%, respectively. The Potency entry in [2], in test [3], in test [4], in [5], in [6] and in test [7] was “inactive” throughout. Besides, the Potency result in test [8], in test [9], in [10] and in [11] was “inactive” each time.
In the case of `CCOC(=O)c1cc(-c2ccccc2)nc2ccc(C)cc12`, the activity, negative = inhibition is 17.4% in test [1] (parasite line A) and 7.25% in test [1] (parasite line B). For the same compound, the Potency result in [2], in test [3], in test [4], in test [5], in test [6] and in test [7] was “inactive” throughout. For the same compound, the Potency result in test [8], in test [9], in test [10] and in test [11] was “inactive” in each case.
Regarding `CCCC(=O)O`, the values for the activity, negative = inhibition in test [1] (parasite line A) and in [1] (parasite line B) were 7.39% and 16.4%, respectively. The Potency entry in test [2], in test [3], in [4], in test [5], in test [6] and in test [7] was “inactive” throughout. Further, the Potency result in test [8], in test [9], in [10] and in [11] was “inactive” in each case.
With `Nc1nc(=O)n([C@@H]2CS[C@H](CO)O2)cc1F`, the activity, negative = inhibition was 2.36% in test [1] (parasite line A) and 4.33% in test [1] (parasite line B). In addition, the Potency result in test [2], in [3], in test [4], in test [5], in test [6] and in test [7] was “inactive” throughout. The Potency entry in [8], in test [9], in [10] and in test [11] was “inactive” each time.
`CN1C(=O)C[C@@H](C(=O)N[C@@H](Cc2cnc[nH]2)C(=O)N2CCC[C@H]2C(N)=O)NC1=O`: the activity, negative = inhibition in [1] (parasite line A) was 13.6%; in [1] (parasite line B) it was -7.4%. Moreover, the Potency result in test [2], in [3], in test [4], in [5], in test [6] and in [7] was “inactive” in each case. The Potency entry in test [8], in test [9], in [10] and in test [11] was “inactive” throughout.
`FC(F)OC(Cl)C(F)(F)F` (centres undefined): the figures for the activity, negative = inhibition in [1] (parasite line A) and in test [1] (parasite line B) were 2.2% and 13%, respectively. The Potency entry in test [2], in [3], in [4], in [5], in test [6] and in test [7] was “inactive” in each case. Moreover, the Potency entry in test [8], in test [9], in [10] and in test [11] was “inactive” throughout.
For the compound `FC(F)(F)C(F)(F)C(F)(F)C(F)(F)C(F)(F)C(F)(F)F`, the activity, negative = inhibition in test [1] (parasite line A) is 2.24%; in [1] (parasite line B), 2.03%. The Potency result in test [2], in test [3], in test [4], in [5], in [6] and in test [7] was “inactive” throughout. Besides, the Potency entry in test [8], in test [9], in test [10] and in test [11] was “inactive” in each case.
Consider `CCCOC(=O)c1ccccc1O`, for which the values for the activity, negative = inhibition in test [1] (parasite line A) and in test [1] (parasite line B) were 3.1% and 6.22%, respectively. In addition, the Potency result in [2], in test [3], in [4], in [5], in test [6] and in [7] was “inactive” in each case. Besides, the Potency result in test [8], in [9], in test [10] and in [11] was “inactive” each time.
For `CCOc1ccc(NC(=S)Nc2ccc(OCC)cc2)cc1`, the activity, negative = inhibition in test [1] (parasite line A) was 1.76%; in test [1] (parasite line B), -2.23%. Also, the Potency result in [2], in test [3], in test [4], in test [5], in test [6] and in [7] was “inactive” throughout. For the same compound, the Potency entry in [8], in test [9], in test [10] and in test [11] was “inactive” each time.
On to `CCN(CC)CCCC(C)Nc1cc(/C=C/c2ccccc2Cl)nc2cc(Cl)ccc12` (centres undefined), for which the Potency was 1.78 µM (active) in [1] (parasite line A); 2 µM (active) in [1] (parasite line B); 1.41 µM (active) in test [2]; 0.794 µM (active) in test [3]; 2.24 µM (active) in test [4]; 2 µM (active) in [5]. Moreover, the Potency was 3.55 µM (active) in test [6]; 2.51 µM (active) in test [7]; 1.12 µM (active) in test [8]; 2.82 µM (active) in test [9]; 1.26 µM (active) in test [10].
For the compound `O=c1[nH]c(=O)n([C@H]2C[C@H](O)[C@@H](CO)O2)cc1/C=C/Br`, the values for the activity, negative = inhibition in [1] (parasite line A) and in test [1] (parasite line B) were 6.74% and -10.9%, respectively. Further, the Potency result in test [2], in test [3], in test [4], in [5], in test [6] and in test [7] was “inactive” in each case. For the same compound, the Potency result in test [8], in [9], in test [10] and in test [11] was “inactive” throughout.
On to `Cc1ncc(COP(=O)(O)O)c(CN)c1O`, for which the figures for the activity, negative = inhibition in [1] (parasite line A) and in [1] (parasite line B) were -3.16% and 3.16%, respectively. Moreover, the Potency entry in [2], in test [3], in [4], in [5], in test [6] and in test [7] was “inactive” each time. Also, the Potency result in [8], in [9], in [10] and in test [11] was “inactive” in each case.
Turning to `NCCO/C=C/[C@H](N)C(=O)O`, the activity, negative = inhibition is 6.56% in test [1] (parasite line A) and 15.6% in [1] (parasite line B). In addition, the Potency entry in test [2], in [3], in [4], in test [5], in test [6] and in test [7] was “inactive” each time. Besides, the Potency entry in test [8], in test [9], in [10] and in test [11] was “inactive” each time.
In the case of `CC(C)(C)c1ccc2c(S(=O)(=O)O)c(C(C)(C)C)ccc2c1`, the activity, negative = inhibition in test [1] (parasite line A) is 16.3%; in test [1] (parasite line B), 12.2%. Further, the Potency entry in [2], in test [3], in [4], in [5], in [6] and in test [7] was “inactive” throughout. Besides, the Potency entry in test [8], in test [9], in test [10] and in [11] was “inactive” in each case.
With `O=C(O)COc1ccc(CCNS(=O)(=O)c2ccccc2)s1`, the activity, negative = inhibition in [1] (parasite line A) was 12.4%; in [1] (parasite line B), -10.1%. Also, the Potency result in test [2], in test [3], in test [4], in test [5], in [6] and in test [7] was “inactive” each time. In addition, the Potency entry in test [8], in [9], in test [10] and in [11] was “inactive” in each case.
